Measured values as given in PubChem BioAssay (NCI).
This is part of a sample that, as a whole, favours compounds with a hit. Of some 83,000 tested, about 20% had one in any assay.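 Method: cells in 96-well plates; compound added at one concentration; 48 h incubation; percent growth measured; values under 10 scored active.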 Unmarked numbers belong to inactive results.

Test system: MDA-MB-468 breast
Experiment: NCI-60 one-dose screen, 48 h (100 = growth as untreated, 0 = no growth, -100 = all killed)
Conditions: 10 µM unless noted

SMILES	growth [%]
C[C@]12CC[C@H]3[C@@H](CC[C@]4(O)C[C@@H](O[C@@H]5O[C@H](CO)[C@@H](O[C@@H]6OC[C@@H](O)[C@H](O)[C@H]6O)[C@H](O)[C@H]5O)CC[C@]34C=O)[C@@]1(O)CC[C@@H]2C1=CC(=O)OC1	38.7
O=C(O)CNC(=O)C(Cl)(Cl)Cl	98.8
OCCCCCNC1CCCCC1	97.6
